PubChem BioAssay (Tox21)
Records with an inconclusive call do not appear. Where a call stands in place of a potency, no number is given. Activity calls are given as the source filed them. Calls come from the whole dose curve.

Test: p53 small molecule agonists, cell-based qHTS assay with human liver microsomes: qHTS cell viability counter screen (AID 1963579)
Conditions: p53RE-bla HCT-116 viability, ATP luminescence, 16 h, HLM; series mostly up to 66 µM
Method in brief: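 Cells carrying the p53 response-element beta-lactamase reporter are treated for 16 h at 37 C with test compounds in the presence of human liver microsomes and NADPH (both 0.5 mg/mL final); ATP-based CellTiter-Glo luminescence then reports viability.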
Note: nearly all actives have a fitted effect of over 45% in size.

SMILES	Potency	activity change, negative = cytotoxicity
CC(C)NCCCC1(C(N)=O)c2ccccc2-c2ccccc21	inactive	–
CC(C(=O)O)c1cccc(Oc2ccccc2)c1 (stereo not given)	inactive	–
CC(C)=CCC[C@@](C)(O)[C@H]1CC=C(C)CC1	inactive	–
O=C(O)C[C@H](O)C[C@H](O)/C=C/c1c(C2CC2)nc2ccccc2c1-c1ccc(F)cc1	–	-1.08% [at 13.5 µM] (inactive)
O=P(O)(O)OCC(O)CO (stereo not given)	inactive	–
COC(=O)[C@H]1[C@H]2C[C@@H]3c4[nH]c5cc(OC)ccc5c4CCN3C[C@H]2C[C@@H](OC(=O)COc2ccc(OC)cc2)[C@@H]1OC	inactive	–
Cc1ccc2c(Cl)cc(Cl)c(O)c2n1	inactive	–
CCC(=O)OC(=O)CC	inactive	–
O=C1c2ccccc2C(=O)N1CO	inactive	–
C[N+]12CCC(CC1)C(OC(=O)C(O)(c1ccccc1)c1ccccc1)C2 (stereo not given)	inactive	–
Cc1cccc([N+](=O)[O-])c1C(=O)O	inactive	–
Nc1nc2c(ncn2COCCO)c(=O)[nH]1	inactive	–
C[N+]1(CC2COC(c3ccccc3)(c3ccccc3)O2)CCCCC1 (stereo not given)	–	-12% [at 13.5 µM] (inactive)
Cc1ncc(CO)c(C=O)c1O	inactive	–
CC(C)c1ccc(C#N)cc1	inactive	–
CN(C)CCN1CCOCC1	inactive	–
CCOC(=O)[C@H](C)O	inactive	–
CO[C@@]1(NC(=O)CSCC#N)C(=O)N2C(C(=O)O)=C(CSc3nnnn3C)CS[C@@H]21	inactive	–
O=C(Nc1ccccc1)Nc1ccccc1	inactive	–
O=C(O)c1ccc[n+]([O-])c1	inactive	–

SMILES	Potency	activity change, negative = cytotoxicity
NC(Cc1ccc(Cl)cc1)C(=O)O (stereo not given)	–	-1.01% [at 0.249 µM] (inactive)
CCCCCCCCCCc1ccccc1	inactive	–
Cc1ccccc1N1C(=O)c2cc(S(N)(=O)=O)c(Cl)cc2NC1C (stereo not given)	inactive	–
NC1CCN(c2nc3c(cc2F)c(=O)c(C(=O)O)cn3-c2ccc(F)cc2F)C1 (stereo not given)	inactive	–
CCOc1cc([N+](=O)[O-])c(OCC)cc1N1CCOCC1	inactive	–
CO[C@@H]1[C@H](OC(=O)/C=C/C=C/C=C/C=C/C(=O)O)CC[C@]2(CO2)[C@H]1[C@@]1(C)O[C@@H]1CC=C(C)C	inactive	–
CN1C(=O)OC(C)(C)C1=O	inactive	–
FC(F)(F)c1ccc(Cl)cc1Cl	inactive	–
O=C(CCC1CCN(Cc2ccccc2)CC1)c1ccc2c(c1)NCCCC2	inactive	–
Cn1c(=O)[nH]c2ncn(C)c2c1=O	inactive	–
Nc1nc(Cl)nc2c1ncn2[C@@H]1O[C@H](CO)[C@@H](O)[C@@H]1F	inactive	–
CC(C)(C)C1=CC(=O)C(C(C)(C)C)=CC1=O	inactive	–
Cc1c(C(=O)NCCO)[n+](=O)c2ccccc2n1[O-]	inactive	–
C=CC(C)(CCC=C(C)C)OC(=O)C(C)C (stereo not given)	inactive	–
CN1Cc2cc(C(=O)N3CCC(C4CCNCC4)CC3)ccc2N[C@@H](CC(=O)O)C1=O	inactive	–
[O-][n+]1cccc(CO)c1	inactive	–
Cc1cc(C(=O)O)ccc1[N+](=O)[O-]	inactive	–
CC(C)=CCC/C(C)=C/C=N/O	inactive	–
CC(=O)c1c(C)cc(C(C)(C)C)cc1C	inactive	–
O=S1(=O)c2cccc3cccc(c23)N1CCCN1CCN(c2ccc(F)cc2)CC1	inactive	–

Test: p53 small molecule agonists, cell-based qHTS assay with rat liver microsomes: qHTS cell viability counter screen (AID 1963580)
Conditions: p53RE-bla HCT-116 + rat microsomes, ATP viability, 16 h; series mostly up to 66 µM
Method in brief: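 Cytotoxicity counter screen: intracellular ATP measured by CellTiter-Glo luminescence in the same wells as the beta-lactamase reporter read, on HCT-116 p53RE-bla cells exposed 16 h at 37 C to compounds with rat liver microsomes and NADPH, each 0.5 mg/mL final.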

SMILES	Potency	activity change, negative = cytotoxicity
CC(C)NCCCC1(C(N)=O)c2ccccc2-c2ccccc21	inactive	–
CC(C(=O)O)c1cccc(Oc2ccccc2)c1 (stereo not given)	inactive	–
CC(C)=CCC[C@@](C)(O)[C@H]1CC=C(C)CC1	inactive	–
O=C(O)C[C@H](O)C[C@H](O)/C=C/c1c(C2CC2)nc2ccccc2c1-c1ccc(F)cc1	–	1.65% [at 13.5 µM] (inactive)
O=P(O)(O)OCC(O)CO (stereo not given)	inactive	–
COC(=O)[C@H]1[C@H]2C[C@@H]3c4[nH]c5cc(OC)ccc5c4CCN3C[C@H]2C[C@@H](OC(=O)COc2ccc(OC)cc2)[C@@H]1OC	inactive	–
Cc1ccc2c(Cl)cc(Cl)c(O)c2n1	inactive	–
CCC(=O)OC(=O)CC	inactive	–
O=C1c2ccccc2C(=O)N1CO	inactive	–
C[N+]12CCC(CC1)C(OC(=O)C(O)(c1ccccc1)c1ccccc1)C2 (stereo not given)	inactive	–
Cc1cccc([N+](=O)[O-])c1C(=O)O	inactive	–
Nc1nc2c(ncn2COCCO)c(=O)[nH]1	inactive	–
C[N+]1(CC2COC(c3ccccc3)(c3ccccc3)O2)CCCCC1 (stereo not given)	–	4.65% [at 13.5 µM] (inactive)
Cc1ncc(CO)c(C=O)c1O	inactive	–
CC(C)c1ccc(C#N)cc1	inactive	–
CN(C)CCN1CCOCC1	inactive	–
CCOC(=O)[C@H](C)O	inactive	–
CO[C@@]1(NC(=O)CSCC#N)C(=O)N2C(C(=O)O)=C(CSc3nnnn3C)CS[C@@H]21	inactive	–
O=C(Nc1ccccc1)Nc1ccccc1	inactive	–
O=C(O)c1ccc[n+]([O-])c1	inactive	–

SMILES	Potency	activity change, negative = cytotoxicity
NC(Cc1ccc(Cl)cc1)C(=O)O (stereo not given)	–	-0.306% [at 0.249 µM] (inactive)
CCCCCCCCCCc1ccccc1	inactive	–
Cc1ccccc1N1C(=O)c2cc(S(N)(=O)=O)c(Cl)cc2NC1C (stereo not given)	inactive	–
NC1CCN(c2nc3c(cc2F)c(=O)c(C(=O)O)cn3-c2ccc(F)cc2F)C1 (stereo not given)	inactive	–
CCOc1cc([N+](=O)[O-])c(OCC)cc1N1CCOCC1	inactive	–
CO[C@@H]1[C@H](OC(=O)/C=C/C=C/C=C/C=C/C(=O)O)CC[C@]2(CO2)[C@H]1[C@@]1(C)O[C@@H]1CC=C(C)C	inactive	–
CN1C(=O)OC(C)(C)C1=O	inactive	–
FC(F)(F)c1ccc(Cl)cc1Cl	inactive	–
O=C(CCC1CCN(Cc2ccccc2)CC1)c1ccc2c(c1)NCCCC2	inactive	–
Cn1c(=O)[nH]c2ncn(C)c2c1=O	inactive	–
Nc1nc(Cl)nc2c1ncn2[C@@H]1O[C@H](CO)[C@@H](O)[C@@H]1F	inactive	–
CC(C)(C)C1=CC(=O)C(C(C)(C)C)=CC1=O	inactive	–
Cc1c(C(=O)NCCO)[n+](=O)c2ccccc2n1[O-]	inactive	–
C=CC(C)(CCC=C(C)C)OC(=O)C(C)C (stereo not given)	inactive	–
CN1Cc2cc(C(=O)N3CCC(C4CCNCC4)CC3)ccc2N[C@@H](CC(=O)O)C1=O	inactive	–
[O-][n+]1cccc(CO)c1	inactive	–
Cc1cc(C(=O)O)ccc1[N+](=O)[O-]	inactive	–
CC(C)=CCC/C(C)=C/C=N/O	inactive	–
CC(=O)c1c(C)cc(C(C)(C)C)cc1C	inactive	–
O=S1(=O)c2cccc3cccc(c23)N1CCCN1CCN(c2ccc(F)cc2)CC1	inactive	–
